Source: PubChem
Shown are actives, neighbours in structure and some others; about 7.3% of the full set was active somewhere.
ELG1 genotoxic – qHTS screen for small molecules that induce genotoxicity in human embryonic kidney (HEK293T) cells expressing luciferase-tagged ELG1; AID 504466, 2011; HEK293T ELG1-luciferase reporter, luminescence, 16 h; Potency, µM (top dose mostly 46 µM), actives largely listed as activators; 330,000 tested, 1.3% active; also: nearly all actives have a fitted effect of over 60% in size
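Step 1: seed 2,000 HEK293T ELG1-luciferase cells per well. Step 2: add compound or DMSO, incubate 16 hr at 37 °C. Step 3: ONE-Glo, 30 min at room temperature, read luminescence.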
p53 reactivator – qHTS assay for re-activators of p53 using a Luc reporter; H1299 p53-A138V BP100-luciferase reporter, luminescence, 24 h; Potency, µM (highest dose often 92.2 µM), actives largely listed as activators; 320,000 tested, 0.063% active; also: nearly all actives have a fitted effect of over 45% in size
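p53-null H1299 cells stably carrying temperature-sensitive p53-A138V and a BP100-luciferase reporter were pinned with compounds (4-point, 1:5 series) and held 24 hrs at 37 deg C. Luminescence was read 10 min after detection reagent.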
FLuc counter – qHTS profiling assay for firefly luciferase inhibitor/activator using purifed enzyme and Km concentrations of substrates (counterscreen for miR-21 project) | 360,000 tested, 6.9% active | Luciferin 4-monooxygenase (Photinus pyralis), P08659 | AID 588342, 2011 | purified FLuc, Km substrates, luminescence inhibition | Potency, µM (highest dose often 57.5 µM), actives largely listed as inhibitors; also: nearly all actives have a fitted effect of over 55% in size
Target sequence (P08659 whole entry, looked up): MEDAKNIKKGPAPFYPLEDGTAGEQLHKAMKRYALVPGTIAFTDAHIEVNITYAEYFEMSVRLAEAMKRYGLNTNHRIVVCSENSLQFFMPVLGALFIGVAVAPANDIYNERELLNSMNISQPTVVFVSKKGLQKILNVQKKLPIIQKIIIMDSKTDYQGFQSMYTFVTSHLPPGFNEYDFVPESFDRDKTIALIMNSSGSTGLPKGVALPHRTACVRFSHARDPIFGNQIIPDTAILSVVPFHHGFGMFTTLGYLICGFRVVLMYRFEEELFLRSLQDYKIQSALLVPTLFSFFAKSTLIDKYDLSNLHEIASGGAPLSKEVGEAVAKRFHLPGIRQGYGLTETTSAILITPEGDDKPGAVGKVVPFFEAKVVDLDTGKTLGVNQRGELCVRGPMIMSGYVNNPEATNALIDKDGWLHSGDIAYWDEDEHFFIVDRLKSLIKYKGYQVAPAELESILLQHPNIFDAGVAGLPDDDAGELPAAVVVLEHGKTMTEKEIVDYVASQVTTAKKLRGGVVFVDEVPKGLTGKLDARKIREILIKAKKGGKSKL
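Biochemical qHTS of compounds, final roughly 60 µM downward over six points, against 10 nM purified firefly luciferase using Km concentrations of substrates (10 uM D-luciferin, 10 uM ATP) in Tris acetate pH 7.5 buffer; luminescence output.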
SMN2 splice up – qHTS Assay for Enhancers of SMN2 Splice Variant Expression | HEK293 SMN2-luciferase splicing reporter, luminescence, 30-36 h | Potency, µM (series often up to 46.1 µM), usual class: activators | 210,000 tested, 2.8% active; also: nearly all actives have a fitted effect of over 55% in size
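qHTS luciferase splicing reporter: luminescence rises when SMN2 exon 7 is included in transfected HEK293 cells. Compound exposure lasted 30-36 h at 37C, with 4.5 mM final sodium butyrate as control, followed by a ONE-Glo read.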
NPC1 prom act – qHTS Assay for NPC1 Promoter Activators; Huh7 NPC1 promoter luciferase reporter, 24 h; Potency, µM (titrated, usually from 9.22 µM), most hits filed as activators; 320,000 tested, 2.4% active; also: nearly all actives have a fitted effect of over 60% in size
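Huh7 cells stably carrying NPC1 promoter–luciferase, plated in Opti-MEM with 10% FBS for 2 h, were exposed to compound in DMSO for 24 h at 37 °C; luciferase reagent was added for 10 min and luminescence read.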
Rab9 prom act – qHTS Assay for Rab9 Promoter Activators | Huh7 Rab9 promoter-luciferase reporter, luminescence, 24 h | Potency, µM (series often up to 9.22 µM), actives largely listed as activators | 320,000 tested, 2.8% active | AID 485297, 2010; also: nearly all actives have a fitted effect of over 60% in size
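Stable Rab9-luc Huh7, 1500 cells/well, 2 h settle; cmpd in DMSO, 24 h, 37 °C/5% CO2; luciferase reagent 10 min RT; luminescence.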
Numbers stand for hits; 0 = inactive; ? = inconclusive; - = no result given; [ ] = another dose, or the depositor's remark. Calls follow the shape of the dose curve; as a rule, active = well fitted curve in the direction sought with a large enough effect; inconclusive = small, poorly fitted or top-dose-only effect, or another doubt; inactive = no such curve, though single readings can be large; an effect the other way counts as inactive or inconclusive.

SMILES	ELG1 genotoxic	p53 reactivator	FLuc counter	SMN2 splice up	NPC1 prom act	Rab9 prom act
COc1ccc(-c2csc(C)n2)cc1Br	?	0	15µM	0	0	0
Cc1ccc(C(=O)N/N=C\c2sccc2C)cn1	?	0	17µM	?	?	?
CCCc1cc(C(=O)Nc2ccccc2SC)no1	?	0	?	?	0	?
Cc1nc2nc(SCc3ccc(F)cc3Cl)nn2c(C)c1Cc1ccccc1	-	-	0	-	-	-
O=C(N/N=C/c1ccc2c(c1)OCO2)c1ccc2c(c1)OCO2	0	0	?	-	2.2µM	2.5µM
Cn1cnc2c(N/N=C/c3cccs3)ncnc21	?	0	8.5µM	-	3.5µM	1.8µM
COC(=O)C1C(=O)c2c([nH]c(C(=O)OC3CCCCCC3)c2C)CC1C (configuration not stated)	18µM	0	?	?	?	?
Cc1ccc(C(=O)N2c3ccccc3CC2C)o1 (configuration not stated)	?	0	7.6µM	16µM	2µM	1µM
O=C(CSc1nnc(CNC(=O)c2cccc(F)c2)n1-c1ccccc1)Nc1ccccc1F	-	-	0	?	-	-
COc1ccc(CNc2ccc3cc(S(=O)(=O)N4CCCCC4)ccc3n2)cc1	-	-	0	-	-	-
O=C(NCCNC(=O)c1ccccn1)c1ccc(Cl)cc1	0	0	0	-	0	0
Cc1ccc(S(=O)(=O)N(C)c2ccc(C(=O)NCc3ccccc3F)cc2)cc1	0	0	0	-	0	0
Cc1ccc(-c2nc3nc(C)cc(N4CCN(c5cccc(C)c5)C(C)C4)n3n2)cc1 (configuration not stated)	-	-	8.5µM	0	-	-
COc1ccc(C)cc1N=Nc1ccc(O)c2ncccc12	0	0	0	0	0	0
COc1ccc(NC2=C(NC(C)=O)C(=O)c3ccccc3C2=O)cc1	0	0	0	-	0	0
O=C(COC(=O)c1ccc(O)cc1)c1ccc2c(c1)OCCO2	5.2µM	0	1.2µM	-	3.5µM	4µM
Cc1nc(CC(=O)Nc2cc(Cl)ccc2C)cs1	-	-	0	0	-	-
CN(C)c1cccc(C(=O)Nc2nc3ccccc3[nH]2)c1	?	0	0.601µM	-	0.447µM	0.316µM
COc1ccc(NC(=O)c2cc(-c3ccc(C)o3)nc3ccccc23)cc1OC	0	?	0.95µM	0	0	?
Cn1c(O)c(C=Nc2ccc(N3CCOCC3)cc2)c(=O)n(C)c1=S	0	0	0	0	0	0
O=C(N/N=C\c1cccc(OC(=O)c2ccco2)c1)c1ccc2c(c1)OCO2	15µM	?	1.7µM	?	0	0
COc1ccc(/C=C/C(=O)NCCc2nc3ccccc3[nH]2)cc1	0	0	?	-	0	0
O=C(COC(=O)CNC(=O)C1CCCCC1)Nc1ccc2c(c1)OCCO2	0	0	19µM	0	0	0
CCCCS(=O)(=O)Nc1ccc(N2CCOCC2)c(S(=O)(=O)N2CCOCC2)c1	0	0	0	-	0	0
CCOC(=O)N/C(N)=N/c1nc2ccccc2s1	4.1µM	?	5.4µM	11µM	1.6µM	3.2µM
SMILES	ELG1 genotoxic	p53 reactivator	FLuc counter	SMN2 splice up	NPC1 prom act	Rab9 prom act
O=C(Nc1nccs1)c1ccc2c(c1)OCO2	?	?	6.01µM	-	2.24µM	1.58µM
Cc1ccn2cc(-c3cc4ccccc4oc3=O)nc2c1	0.46µM	0	0.43µM	-	0.32µM	0.28µM
O=C1c2ccccc2CCC12N=NCC2c1ccccc1 (configuration not stated)	0	0	16.9µM	0	0	0
CN1CCN(c2nc(-c3cc4ccccc4o3)cs2)CC1	?	?	4.8µM	13µM	?	?
COc1ccc(/C=C2\C(=O)NC(=S)N2C(=O)c2ccc(F)cc2)cc1	0	?	12µM	0	0	0
Cc1ccc(Nc2ncccc2C(=O)O)cc1C	?	0	16.9µM	0	?	?
Nc1ccccc1C(=O)N=Nc1[nH]c(N)c2ccccc12	?	?	3.79µM	17.8µM	3.55µM	2.82µM
Cc1cccc(N2CCN(C(=O)CCNS(=O)(=O)c3ccc4c(c3)CCN4C(=O)C3CC3)CC2C)c1 (configuration not stated)	-	-	0	-	-	-
COc1cc(OC)c(NC(=O)C2=C(C)C(=O)OC23CCCCC3)cc1Cl	-	-	0	0	-	-
COc1ccc(NC(=O)n2ncc3c(C)cccc32)cc1OC	?	?	1.9µM	-	2.2µM	3.2µM
O=C(Nc1cccc(-c2ccc(N3CCCCC3)nn2)c1)c1ccc(Br)o1	2.3µM	0	0.34µM	-	1.3µM	2.8µM
CCCCNc1ncnc2c1cnn2-c1ccc(C)cc1C	0	0	0	0	0	0
